# Experimental data from ChEMBL document CHEMBL1157539, “Thousands of chemical starting points for antimalarial lead identification” (Nature, 2010).
# Key:
# Format in all cases: functional
# Plasmodium falciparum [1] = test: GSK_TCMDC: Inhibition of Plasmodium falciparum 3D7 in whole red blood cells, using parasite LDH activity as an index of growth. Test compounds present at 2uM
# Plasmodium falciparum [2] = test: GSK_TCMDC: Inhibition of Plasmodium falciparum Dd2 in whole red blood cells, using parasite LDH activity as an index of growth. Test compounds present at 2uM
# HepG2 = test: GSK_TCMDC: Percent inhibition of human HepG2 cell line. Test compounds present at 10uM.
SMILES,Inhibition (Plasmodium falciparum [1]),Inhibition (Plasmodium falciparum [2]),Inhibition (HepG2)
C=C[C@H]1CN(CCCCCCC)CC[C@H]1CCN(C)c1ccnc2ccc(OC)cc12.O=C(O)C(=O)O,97%,93%,22%
Cc1ccc2c(=NN=Cc3cccc(F)c3)cc(C)[nH]c2c1,96%,66%,34%
COc1cc(C)ccc1S(=O)(=O)N1CCCCC(c2ccc(C(F)(F)F)cc2)=N1,92%,89%,16%
CCCCOP(=O)(OCCCC)C(=Cc1ccc(O)c2ccccc12)P(=O)(OCCCC)OCCCC,84%,64%,1%
COc1ccc(Cn2c(Nc3cccc(C(F)(F)F)c3)nc3cc(C(=O)NCCN4CCCC4)cnc32)cc1Cl,97%,31%,10%
Cl.NCc1ccc(-c2ccc3c(N)nccc3c2)cc1,100%,92%,28%
O=C(CCc1c[nH]cn1)Nc1cccc(-c2ccc(-c3nc4ccccc4[nH]3)cc2)c1,100%,60%,24%
COc1ccc2c(NN=Cc3cccnc3)ccnc2c1,97%,26%,3%
O=C(Nc1cc(F)cc(-c2cccnc2)c1)c1ccc2c(=O)n(Cc3ccccc3)cnc2c1,98%,11%,7%
COc1ccc2nc(C)cc(N/N=C/c3ccc([N+](=O)[O-])cc3)c2c1,100%,70%,0%
COc1ccc(-c2ccc(NC(=O)c3cccc(Cl)c3)c(F)c2)cc1CNC(C)C.O=C(O)C(F)(F)F,93%,14%,19%
COc1cc2c(cc1S(=O)(=O)c1ccc(COc3ccc(C(F)(F)F)cc3)cc1)CNCC2.Cl,100%,89%,32%
NC1CCN(Cc2cccc(-c3cccc(-c4nc5ccccc5[nH]4)c3)c2)C1.O=C(O)C(F)(F)F (stereo not given),100%,0%,14%
O=C(c1cccc(Br)c1)N1CCN(c2ccc([N+](=O)[O-])c(NC3CC3)c2)CC1,99%,100%,5%
O=C(NC1CCCCC1)C(c1cccs1)N(CCc1ccccc1)C(=O)c1ccco1 (stereo not given),92%,63%,0%
O=C(NCCc1ccc(F)cc1)c1ccc(N2CCN(c3ccncc3)CC2)nc1.O=C(O)C(F)(F)F,88%,3%,1%
CCCC1CCNC(C(O)c2ccnc3ccc(OC)cc23)C1.Cl (stereo not given),98%,78%,0%
CN(C)CCCOc1ccc(CN2CC[C@H](NC(=O)c3ccc(Cl)c(Cl)c3)C2)cc1Cl.O=C(O)C(F)(F)F,100%,35%,65%
COc1ccc(Nc2ccnc3cc(Cl)ccc23)cc1OC,100%,91%,36%
CCCCCCCCCCN1C(=O)C2C(CCCCNC(C)=O)NC3(C(=O)N(Cc4ccc(C(C)(C)C)cc4)c4ccccc43)C2C1=O (stereo not given),86%,65%,3%

SMILES,Inhibition (Plasmodium falciparum [1]),Inhibition (Plasmodium falciparum [2]),Inhibition (HepG2)
CCCCCCCN1CC[C@@H](CCCc2ccnc3ccc(OC)cc23)[C@@H](CNC)C1.O=C(O)C(=O)O,100%,95%,25%
COc1ccc(NC(=O)[C@H](Cc2ccccc2)Nc2cc(C)nc(NCCN3CCCC3)n2)cc1.O=C(O)C(F)(F)F,97%,3%,15%
Cn1nc(-c2cccc(CNC3CCc4ccccc43)c2)c2cnc(NC3CCCC3)nc21 (stereo not given),100%,23%,14%
N#Cc1ccc(C=NNc2nc3ccccc3[nH]2)cc1,100%,71%,0%
CCCC(C)NC[C@@H](O)[C@H](Cc1ccccc1)NC(=O)c1cc(NCC)cc(N2CCCCS2(=O)=O)c1.Cl (stereo not given in full),100%,98%,0%
Brc1ccccc1CNc1ccnc(NCCn2ccnc2)n1,99%,33%,72%
CCCCCN1C(=O)C(c2ccccc2)(c2ccccc2)N=C1N,97%,68%,18%
N#Cc1ccc(S(=O)(=O)N2C(c3cccc([N+](=O)[O-])c3)C(C(=O)c3ccccc3)N(C3CCCCC3)C2c2cccc([N+](=O)[O-])c2)cc1 (stereo not given),83%,79%,16%
COc1cccc2c(NN=Cc3cccc(Cl)c3)cc(C)nc12,100%,75%,3%
CCCCNC(=O)[C@H](Cc1ccccc1)NC(=O)c1ccc(O)c(-c2ccc(Cl)c(Cl)c2)c1,98%,97%,0%
CCc1ccc(NC(=O)c2cccc(CN3CCCN(CC4CCCCC4)CC3)c2)cc1.O=C(O)C(F)(F)F,85%,41%,62%
COCCOc1cc(C)c(C2CCN(CCCCNC(=O)c3ccc(NC(=O)c4ccc(Cl)cc4)cc3)CC2)cc1C,88%,30%,15%
Cc1cc(-c2ccc(Cl)cc2)c2c(N)c(C(=O)Nc3ccc(F)cc3)sc2n1,97%,87%,12%
COc1cc(OC)cc(C(=O)Nc2nc(-c3ccccn3)cs2)c1,97%,72%,47%
Cc1ccc(N2CCN(C(=O)c3cccc(-c4cncc5nc(-c6ccco6)n(C)c45)c3)CC2)nc1,94%,91%,0%
CC(C)c1ccc2[nH]c(C(=O)NC3CCC(N4CCCc5ccc(C#N)cc5C4)CC3)cc2c1 (stereo not given),91%,27%,48%
COc1cc2ncnc(Nc3ccc(OCc4ccccc4)c(OCc4ccccc4)c3)c2cc1OC.Cl,100%,57%,4%
O=C(CN1CCCC1)Nc1cccc(C(=O)Nc2cccc(C(F)(F)F)c2)c1,95%,83%,9%
O=C(O)C(F)(F)F.c1cc(CNC2CCN(CC3CCCCC3)CC2)cc(-n2ccnc2)c1,100%,97%,3%
CN1CCCC1CCNC(=O)[C@H](CC1CCCCC1)NC(=O)c1ccc(O)c(-c2ccc(Cl)c(Cl)c2)c1 (stereo not given in full),98%,35%,0%

SMILES,Inhibition (Plasmodium falciparum [1]),Inhibition (Plasmodium falciparum [2]),Inhibition (HepG2)
Cl.NOCCCOc1ccc(Cl)cc1,98%,0%,12%
Cc1cc(OCCCN2CCC(NS(=O)(=O)c3cc(Br)c(Cl)s3)CC2)c2ccccc2n1,95%,39%,5%
N#Cc1ccc(-c2ccc(OCC(O)CN3CCCN(C(=O)C(c4ccc5c(c4)OCO5)N4CCN(C/C=C/c5ccccc5)CC4)CC3)cc2)cc1 (stereo not given),99%,77%,25%
COc1cc2c(cc1OC)CN(CCCCc1ccc(NC(=O)c3cc(Cl)cc(Cl)c3)cc1)CC2,95%,4%,21%
O=C(O)C(F)(F)F.S=C(Nc1cccc(Cl)c1)NC1CCN(c2ccnc3cc(Cl)ccc23)C1 (stereo not given),100%,89%,16%
CCOc1cc(C(C)C)ccc1N1CCN(CCCCNC(=O)c2ccc(NC(=O)c3ccc(Cl)cc3)cc2)CC1,100%,97%,28%
Cc1ccc(C(=O)Nc2cccc(-c3ccc(N4CCN(C)CC4)nn3)c2)cc1[N+](=O)[O-],99%,40%,32%
CC(C)(C)Oc1ccc(CC2NC3(C(=O)N(Cc4ccc(C(C)(C)C)cc4)c4ccccc43)C3C(=O)N(c4ccc(Br)cc4)C(=O)C23)cc1 (stereo not given),94%,94%,24%
COc1ccc2c(OC)c(CNCCCCCCNCc3ccc4cc(OC)ccc4c3OC)ccc2c1.CS(=O)(=O)O,98%,49%,100%
O=C(Nc1cccc(OC2CCN(Cc3ccccc3)CC2)c1)c1ccc(Cl)c(Cl)c1.O=C(O)C(F)(F)F,100%,45%,16%
CN(C)CCCNc1ncnc2c1[nH]c1ccc(F)cc12,100%,0%,14%
CNCCNc1nccc(N2CCc3ncnc(Nc4ccc(OCc5cccc(F)c5)c(Cl)c4)c3C2)n1,100%,98%,30%
COc1cc(C(=O)N2C(c3nccs3)C(C(=O)N(OC)C(C)c3ccccc3)CC2(CC(C)C)C(=O)OC(C)(C)C)ccc1C(C)(C)C (stereo not given),92%,92%,12%
CC1CN(c2cnn(Cc3cccc(NC(=O)Nc4ccc(F)cc4[N+](=O)[O-])c3)c(=O)c2Cl)CC(C)N1.O=C(O)C(F)(F)F (stereo not given),91%,13%,7%
CNC(=O)C1Cc2c([nH]c3ccc(Cl)cc23)C2(CCN(CCc3ccccc3)CC2)N1 (stereo not given),98%,16%,2%
O=C(NCCc1ccc(Cl)c(Cl)c1)c1ccc(CNC(=O)c2ccc(O)c(-c3ccc(Cl)c(Cl)c3)c2)cc1,97%,3%,0%
CCOC(=O)C1=C(C)N=c2sc(=Cc3cc(Cl)ccc3O)c(=O)n2C1c1cc(OC)c(OC)cc1Br (stereo not given),97%,76%,6%
CN(CCO)Cc1cccc(-c2ccc(NC(=O)c3cccc(C#N)c3)cc2)c1.O=C(O)C(F)(F)F,97%,57%,23%
Cn1cc(C2CCN(CCCCNC(=O)c3ccc(C(=O)Nc4ccc(C#N)cc4)cc3)CC2)c2ccccc21,100%,58%,16%
COCCn1ccc2c3c(N)nc(N)nc3ccc21,93%,29%,43%
